Records with an inconclusive call do not appear. Calls of active or inactive are those of the source. Rule for the calls, unless noted: active = hit-call score of the fitted dose curve at least 0.9, where 1 is the maximum; inconclusive = response in the unintended direction; inactive = score below 0.9.
Legend:
[1] = STM_H9_CystineISnorm_perc: Stemina devTOX quickPredict H9 human embryonic stem cell (hESC)-based Assay for Cystine (CYSS) Metabolite Biomarker, Normalized (AID 2283713; active = hit-call score of the fitted dose curve at least 0.9, where 1 is the maximum; inactive = score below 0.9)
Method in brief: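 UPLC-HRMS read-out: endogenous cystine peak area in spent medium, normalized to isotope-labeled internal standard and to median of 0.1% DMSO controls. Pluripotent H9 cells, 72h exposure, daily medium/compound replenishment; medium from last 24h sampled.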

[2] = STM_H9_OrnCyssISnorm_ratio: Stemina devTOX quickPredict H9 human embryonic stem cell (hESC)-based Assay for Ornithine (ORN):Cystine (CYSS) Ratio (AID 2283714)
Method in brief: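 Ratio of internal-standard-normalized ornithine to cystine, measured by UPLC-HRMS in spent media from the last 24 h. H9 cells kept pluripotent, dosed 72 h with daily media and compound renewal; DMSO 0.1% serves as baseline.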

[3] = CEETOX_H295R_MTT_cell_viability: Viability Assessment in the CeeTox HT-H295R MTT Assay (AID 2283718; active = hit-call score of the fitted dose curve at least 0.9, where 1 is the maximum; inactive = score below 0.9;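 for AC50: curve fitted both ways so AC50 may mark viability loss or gain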)
Method in brief: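 MTT reduction (0.5 mg/ml, 4 h at 37 C; absorbance at 570 and 650 nm) gave viability as background-corrected percent change versus controls. H295R cells had 48 h forskolin (10 uM) prestimulation, then 48 h chemical exposure at 0.1% DMSO.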

[4] = Tanguay_ZF_120hpf_ActivityScore_legacy: (Legacy) Oregon State University Tanguay Lab 120 Hour Post-fertilization zebrafish Assay Score for Activity (AID 2283742);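 for AC50: dechorionated Tropical 5D wild-type zebrafish embryos held singly per well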
Method in brief: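 Binary scoring of mortality and morphology by brightfield at 24 and 120 hpf, summarised into one activity score from 18 components relative to DMSO. Wild-type Tropical 5D zebrafish, chorion removed at 4 hpf, static exposure 6–120 hpf, 28 °C.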

[5] = target: Luciferin 4-monooxygenase (Photinus pyralis) (UniProt P08659); experiment: CCTE_Simmons_QuantiLum_inhib_2: CCTE's Firefly Luciferase Inhibition Assay, Simmons Lab (AID 2283767);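 for AC50: potency for inhibitors that lower luciferase luminescence relative to DMSO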
Method in brief: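 Cell-free QuantiLum luciferase, 5 ng/well; compounds 5 nM–87.5 uM final, 8 conc, 0.5% DMSO; 30 min, 37C, dark. Detection reagent (150 uM D-luciferin, 147 uM dATP, CoA, DTT, pH 7.8 final) injected per well, kinetic luminescence. Triplicate biological replicates.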

[6] = ACEA_AR_antagonist_AUC_viability: ACEA Biosciences xCELLigence Real-Time Cell Analysis on Androgen Receptor Antagonism for Viability (AID 2283776);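 note: 22Rv1 human prostate cancer cells growing on impedance electrode plates; area under impedance growth curve at 80 h after dosing as viability; hits lower the growth signal relative to DMSO meaning cytotoxicity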
Method in brief: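 Impedance read-out (RT-CES): area under growth curve at 80 h post-dose, loss of signal scored vs DMSO baseline. 22Rv1 cells; 8-pt 1:4 series, top 100 uM final, ≤0.5% DMSO; biological duplicate.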

[7] = ACEA_AR_agonist_AUC_viability: ACEA Biosciences xCELLigence Real-Time Cell Analysis on Androgen Receptor Agonism for Viability (AID 2283775);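 for AC50: viability read 80 hours after compound addition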
Method in brief: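 Viability endpoint from xCELLigence impedance in 22Rv1 prostate cells at 80 h. Eight-point series, 100 uM maximum final.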

[8] = test system: Thyroperoxidase (TPO), gene 445522; experiment: CCTE_Simmons_GUA_TPO: CCTE's Guaiacol Assay for Thyroperoxidase (TPO) Inhibition, Simmons Lab (AID 2283750)
Method in brief: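 Porcine thyroid microsomes (25 ug) in 200mM potassium phosphate, preincubated 30 s at 37C with compound (8 concentrations, 5 nM–87.5 uM) and 35mM guaiacol; 1mM H2O2 starts reaction. Absorbance change at 450nm over first 80 s; loss of signal versus DMSO, three replicates.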

[9] = ArunA_CellTiter_hNC: Viability Assessment in the ArunA Biomedical's Oris Neural Crest (hNC) Cell Migration Assay (AID 2283752)
Method in brief: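 hNC cells (H9 ESC-derived), 60,000/well, Matrigel, LIF + bFGF medium; 16 h 37C attachment; 72 h compound in test medium; CellTiter Aqueous One read-out; loss-of-signal vs DMSO baseline.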

[10] = ArunA_Migration_hNP: ArunA Biomedical's Oris Neuroprogenitor (hNP) Cell Migration Assay (AID 2283754)
Method in brief: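 Readout is calcein-AM fluorescence (ex494/em517) of cells migrating into the detection zone, relative to DMSO. hNP1 cells (H9-derived) grown on Matrigel behind stoppers 16 h, then stoppers pulled and chemical applied 72 h; cytochalasin D as control.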

[11] = ArunA_Migration_hNC: ArunA Biomedical's Oris Neural Crest (hNC) Cell Migration Assay (AID 2283755)
Method in brief: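 Calcein-AM fluorescence (ex494 nm/em 517 nm) in the stopper-defined detection zone quantifies migration of hNC cells after 72 h chemical exposure; 60,000 cells/well plated on Matrigel with LIF and bFGF, 16 h pre-incubation. DMSO baseline.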

[12] = ArunA_NOG_NucleusCount: ArunA Biomedical's Neurite Outgrowth (NOG) Assay for Nucleus Count (AID 2283756)
Method in brief: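 Viable neuron count, from Hoechst nuclei passing size and intensity gates, imaged at 20x on differentiated H9-derived human neurons. Exposure lasted 48 h from seeding; activity was scored relative to DMSO.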

[13] = test system: chicken Androgen Receptor (AR), gene 422165; experiment: ATG_chAR_XSP1: Attagene TRANS-FACTORIAL Multi-Species (XSP1) HepG2 Assay for chicken Androgen Receptor (AR) (AID 2283768)
Method in brief: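 Reporter mRNA read by RT-PCR with fluorescent labelling and capillary electrophoresis 24 h after chemical dosing of transiently transfected HepG2 cells. Chicken AR-Gal4 chimera, partially stimulated with 3 nM 6-alpha-fluorotestosterone; activity fitted upward relative to DMSO.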

[14] = test system: zebrafish Androgen Receptor (AR), gene 100005148; experiment: ATG_zfAR_XSP1: Attagene TRANS-FACTORIAL Multi-Species (XSP1) HepG2 Assay for zebrafish Androgen Receptor (AR) (AID 2283771)
Method in brief: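 Gain-of-signal versus DMSO was measured as reporter transcripts quantified by RT-PCR, fluorescent labelling and capillary electrophoresis after 24 h chemical exposure. The cells were HepG2 expressing a chimeric zebrafish AR-GAL4, co-stimulated with 3 nM 6-alpha-fluorotestosterone.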

[15] = target: zebrafish Estrogen Receptor (ESR1), esr1 (gene 259252) (UniProt P57717); experiment: ATG_zfER1_XSP1: Attagene TRANS-FACTORIAL Multi-Species (XSP1) HepG2 Assay for zebrafish Estrogen Receptor (ESR1) (AID 2283772)
Method in brief: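 Exogenous chimeric receptor-GAL4 activity is measured in transiently transfected human HepG2 liver cells after 24 h compound exposure. Reporter transcripts are detected by RT-PCR and fluorescent capillary electrophoresis, analysed for signal gain relative to DMSO.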

[16] = test system: zebrafish Estrogen Receptor (ESR2B), gene 317733; experiment: ATG_zfER2b_XSP1: Attagene TRANS-FACTORIAL Multi-Species (XSP1) HepG2 Assay for zebrafish Estrogen Receptor (ESR2B) (AID 2283773)
Method in brief: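 Medium contained 3 nM 6-alpha-fluorotestosterone. Reporter mRNA induction by exogenous zebrafish ER2b-Gal4 chimera was read 24 h post-dose in transiently transfected HepG2 cells, using RT-PCR, fluorescent labelling, HpaI digestion and capillary electrophoresis.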

[17] = test system: frog Estrogen Receptor (ESR2), gene 100174814; experiment: ATG_frER2_XSP1: Attagene TRANS-FACTORIAL Multi-Species (XSP1) HepG2 Assay for frog Estrogen Receptor (ESR2) (AID 2283774)
Method in brief: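 Reporter mRNA from a multiplexed TRANS system, measured by RT-PCR with fluorescent labelling and capillary electrophoresis, 24 hours after chemical exposure. Human HepG2 liver cells carried exogenous frog ER-Gal4 chimera; medium included 3 nM 6-alpha-fluorotestosterone; increases versus DMSO analysed.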

[18] = test system: frog Estrogen Receptor (ESR1), gene 398734; experiment: ATG_frER1_XSP1: Attagene TRANS-FACTORIAL Multi-Species (XSP1) HepG2 Assay for frog Estrogen Receptor (ESR1) (AID 2283777)
Method in brief: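 HepG2 cells transiently transfected with GAL4-UAS reporter units and frog ER–Gal4 chimera were dosed for 24 h with 3 nM 6-alpha-fluorotestosterone present. Reporter mRNA was measured by RT-PCR and capillary electrophoresis; gain of signal fitted versus DMSO.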

Measured: AC50

Sequence of Luciferin 4-monooxygenase (Photinus pyralis) (P08659 whole entry, looked up): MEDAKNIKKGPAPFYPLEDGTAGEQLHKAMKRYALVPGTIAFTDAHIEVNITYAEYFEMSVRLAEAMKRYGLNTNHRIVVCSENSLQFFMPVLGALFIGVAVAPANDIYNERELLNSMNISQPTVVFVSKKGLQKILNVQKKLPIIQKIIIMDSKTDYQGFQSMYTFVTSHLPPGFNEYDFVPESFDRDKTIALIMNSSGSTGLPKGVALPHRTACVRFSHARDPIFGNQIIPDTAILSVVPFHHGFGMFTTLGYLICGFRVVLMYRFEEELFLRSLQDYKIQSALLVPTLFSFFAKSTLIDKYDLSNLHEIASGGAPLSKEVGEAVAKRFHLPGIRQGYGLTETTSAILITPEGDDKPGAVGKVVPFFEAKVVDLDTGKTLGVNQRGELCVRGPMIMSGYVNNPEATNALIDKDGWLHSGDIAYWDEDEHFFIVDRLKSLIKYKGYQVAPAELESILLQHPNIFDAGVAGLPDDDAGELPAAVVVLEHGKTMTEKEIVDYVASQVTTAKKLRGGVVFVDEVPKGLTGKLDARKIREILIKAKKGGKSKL
Sequence of zebrafish Estrogen Receptor (ESR1), esr1 (gene 259252) (P57717 whole entry, looked up, the tested form may be a part): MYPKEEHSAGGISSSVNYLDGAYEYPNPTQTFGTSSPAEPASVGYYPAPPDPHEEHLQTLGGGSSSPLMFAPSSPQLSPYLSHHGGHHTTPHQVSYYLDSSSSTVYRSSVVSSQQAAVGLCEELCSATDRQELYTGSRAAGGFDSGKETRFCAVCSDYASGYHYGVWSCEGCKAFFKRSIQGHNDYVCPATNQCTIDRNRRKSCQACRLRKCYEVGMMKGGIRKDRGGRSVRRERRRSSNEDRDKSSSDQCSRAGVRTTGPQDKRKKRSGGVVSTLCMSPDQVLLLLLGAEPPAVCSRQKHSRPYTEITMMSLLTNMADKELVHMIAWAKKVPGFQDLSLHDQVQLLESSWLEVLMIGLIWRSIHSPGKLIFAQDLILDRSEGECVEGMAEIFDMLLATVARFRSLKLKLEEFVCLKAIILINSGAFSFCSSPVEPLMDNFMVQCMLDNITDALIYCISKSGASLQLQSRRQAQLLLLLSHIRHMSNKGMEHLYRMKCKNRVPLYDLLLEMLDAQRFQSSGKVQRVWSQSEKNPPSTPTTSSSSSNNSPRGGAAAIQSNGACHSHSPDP

CC1=C(/C=C/C(C)=C/C=C/C(C)=C/C(=O)O)C(C)(C)CCC1
active: [1] 0.00844 µM | [2] 0.00532 µM | [3] 1.21 µM | [4] 0.34 µM | [6] 78.6 µM
inactive: [5]

C#C[C@]1(O)CC[C@H]2[C@@H]3CCC4=CC(=O)CC[C@@H]4[C@H]3CC[C@@]21C
inactive: [4]
active: [1] 79.8 µM | [2] 74.8 µM | [3] 2.31 µM

COc1ccc([N+](=O)[O-])cc1N
active: [6] 27.3 µM
inactive: [1] | [2] | [3] | [4] | [5] | [7]

O=C(O)c1ccccc1C(c1ccc(O)cc1)c1ccc(O)cc1
active: [8] 118 µM | [5] 15.3 µM
inactive: [3] | [4] | [7] | [6]

CC#C[C@]1(O)CC[C@H]2[C@@H]3CCC4=CC(=O)CCC4=C3[C@@H](c3ccc(N(C)C)cc3)C[C@@]21C
inactive: [5]
active: [3] 13.4 µM | [4] 27.9 µM | [7] 28.1 µM | [6] 25.2 µM

CN1CCN(c2ccccc2/C=C2\SCCN(c3ccc(Cl)c(Cl)c3)C2=O)CC1
active: [1] 7.81 µM | [2] 7.71 µM | [7] 66.3 µM | [6] 66.9 µM
inactive: [4] | [5]

CCCCCCCCCCCCc1ccccc1S(=O)(=O)O
inactive: [1] | [4] | [9] | [10] | [11] | [12] | [5] | [7] | [6]

CC[C@H](c1ccc(O)cc1)[C@@H](CC)c1ccc(O)cc1
inactive: [4] | [5] | [13] | [14]
active: [15] 0.000114 µM | [16] 0.0657 nM | [17] 0.000101 µM | [7] 10.7 µM | [6] 10.1 µM | [18] 0.0764 nM

Source: PubChem BioAssay (EPA / NIEHS)
